# Only some compounds are listed: those with a hit (about 1.5% of all), similar ones and a draw of the others.
# CCHF vOTU inh: blocks the CCHF virus ovarian tumor domain protease; CCHFV vOTU protease, Pep-AMC fluorescence; inhibition, % at 11.5 µM; 370,000 compounds, 0.55% hits; AID 651958; in the data active = inhibition above about 30%; note: 0% = vehicle wells with enzyme and 100% = no enzyme wells
# VHR inh abs: DUSP3 (human) phosphatase inhibition; P51452; recombinant VHR phosphatase, pNPP absorbance; inhibition, % at 13.3 µM; 290,000 compounds, 0.52% hits; in the data active = inhibition above about 50%
# Target sequence (P51452 whole entry, looked up): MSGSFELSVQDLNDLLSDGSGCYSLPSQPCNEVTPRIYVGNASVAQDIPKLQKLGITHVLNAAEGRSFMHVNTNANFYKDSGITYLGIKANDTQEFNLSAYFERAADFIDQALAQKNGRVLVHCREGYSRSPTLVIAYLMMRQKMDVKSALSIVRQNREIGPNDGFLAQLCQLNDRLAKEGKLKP
# ugtP null kill: kills S. aureus RN4220 lacking UgtP. S. aureus RN4220 ugtP deletion, OD600 growth, 16 h. growth inhibition, % (concentration not given with the values). 330,000 compounds, 0.54% hits. AID 1259309; in the data active = growth inhibition above about 68%;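 note: plate controls were untreated wells for no effect and antibiotic for full effect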
# SSB-PriA inh: K. pneumoniae PriA-SSBct interaction inhibition. inhibition, % at 33 µM. AlphaScreen SSBct-PriA binding, biotinylated peptide. 430,000 compounds, 0.6% hits; in the data active = inhibition mostly above about 37%, no sharp cut-off; inactive = mostly below about 20%;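 note: plate controls were negative control peptide for no effect and reference peptide for full effect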
# RN4220 kill: S. aureus RN4220 growth inhibition. OD600, 16 h. inhibition, % (no concentration beside the values). 330,000 compounds, 0.33% hits; in the data active = inhibition above about 85%;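 note: plate controls were untreated cells for no effect and reference antibiotic for full effect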
# * hit, by the source's call; / = not tested or not shown.
SMILES,CCHF vOTU inh,VHR inh abs,ugtP null kill,SSB-PriA inh,RN4220 kill
COC(=O)CCCC1=CC2=C(c3ccccc3)C(=O)C(C)(OC(=O)C3CCCC3)C(=O)C2=CN1C1CCCC1 (centres undefined),3,-16,-3,4,-2
COC(=O)c1c(NS(=O)(=O)c2ccc3ccccc3c2)sc2c1CCCC2,16,14,78,-4,87*
O=C(O)C(=Cc1cccc([N+](=O)[O-])c1)c1ccccc1,-5,/,/,/,/
N#C/C(=C\c1ccc(N2CCOCC2)o1)c1ccccc1,-4,-8,-16,0,1
CCOC(=O)CNC(=O)c1cc(-c2ccccn2)nc2c(C)c(Cl)ccc12,-19,53*,2,4,0
COC(CNC(=O)Cc1c(F)cccc1Cl)c1ccsc1 (centres undefined),/,/,/,-19,/
Cc1ccc(CN2CCN(Cc3cn[nH]c3C3CCCCC3)CC2CCO)cc1 (centres undefined),5,52*,/,0,/
O=C1/C(=C/c2ccco2)CCc2ccccc21,-19,-2,19,-10,3
O=C(NCCn1nc(-c2cccnc2)ccc1=O)NCc1ccccc1,/,/,/,-11,/
CCCCN(C(=O)CCC(=O)Nc1cc(C)on1)C(C(=O)NC1CCCC1)c1ccccc1OCC (centres undefined),2,-19,2,3,-3
COc1cccc(C(=O)CC(=O)C(=O)Nc2ccc(C)cc2Cl)c1,14,-16,87*,-8,77
CCOc1ccc(NC(=O)c2ccc(CNS(=O)(=O)c3cccc(Cl)c3)cc2)cc1,/,/,/,-3,/
Cc1ccc(C(=O)Nc2nc(-c3ccccn3)cs2)o1,-3,12,1,18,4
CCOC(=O)N1CCN(C(=O)C(=O)Nc2ccc3nc4n(c(=O)c3c2)CCCCC4)CC1,-4,8,-1,104*,-1
CC(C)n1nc(C(=O)Oc2cc(Cl)ccc2Cl)c2ccccc2c1=O,-18,-10,12,-9,4
